The record followed here is PubChem BioAssay (NCATS).

Inconclusive results are not listed. Active and inactive are the calls of the source. Unless noted, calls follow the shape of the dose curve; as a rule, active = well fitted curve in the direction sought with a large enough effect; inconclusive = small, poorly fitted or top-dose-only effect, or another doubt; inactive = no such curve, though single readings can be large; an effect the other way counts as inactive or inconclusive.

A short description of assay [1]: qHTS to identify inhibitors of the type 1 interferon - major histocompatibility complex class I in skeletal muscle: primary screen against the NCATS Mechanism Interrogation Plate v5.0 (MIPE) Libary (AID 1347411). Also: nearly all actives have a fitted effect of over 65% in size. Also: potency is read from the fitted curve at half-maximal effect. The procedure, abridged:
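Luminescence from HiBiT-tagged endogenous HLA-B*08:01 served as the MHC class I read-out. CRISPR-engineered C25cl48 human myoblasts received 4.0 ng/ml IFN-beta plus compound for 24 hrs, with an 11-point, 1:3 series topping at 46 uM final.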

Assay [2] can be described thus: Primary qHTS for inhibitors of nuclear receptor binding SET domain protein 2 (NSD2) in an isogenic RCH-ACV NSD2 p.E1099K mutant (9B) (AID 1645876). Also: nearly all actives have a fitted effect of over 70% in size. Also: potency is read from the fitted curve at half-maximal effect. A general note: Quantitative high-throughput screening tests each substance at several concentrations.
Assay [3] can be described thus: Primary qHTS for inhibitors of nuclear receptor binding SET domain protein 2 (NSD2) in an RCH-ACV wild type WT cells (2C) (AID 1645877). Also: nearly all actives have a fitted effect of over 70% in size. Also: potency is read from the fitted curve at half-maximal effect.
For assay [4], the target named is Glutathione peroxidase 1 (Homo sapiens) (UniProt P07203). Kind of assay: Primary qHTS Assay for Inhibitors of Recombinant Selenoprotein Glutathione Peroxidase 1 (GPX1) (AID 1845191). Also: nearly all actives have a fitted effect of over 65% in size. The gist of the method:
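Recombinant GPX1 (10 nM final) was preincubated with compound for 30 min at room temperature, then reacted with 1 mM GSH, 0.5 mM CHP, 0.5 mM NADPH and 100 nM glutathione reductase; NADPH fluorescence (340/450 nm) was read at 0 and 15 min.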

Assay [5] is described as follows: qHTS drug screen for cell cycle checkpoint inhibitors in PARPi-resistant BRCA-mutant ovarian cancer cell lines. (AID 1963452; calls by dose curve; also: potency is read from the fitted curve at half-maximal effect). The conditions noted are these: PEO1/OlaR viability, CellTiter-Glo luminescence, 96 h; for Z-AUC: stronger effect = lower value. The gist of the method: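 PEO1, PEO4 and PEO1/OlaR ovarian cancer cells, 600 per well, exposed 96 h at 37C to a dilution series. Viability read by CellTiter-Glo luminescence, normalized to DMSO and empty wells; activity summarized as Z-AUC.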

For assay [6], the target named is Phospholipid hydroperoxide glutathione peroxidase GPX4 (Homo sapiens) (UniProt P36969). Kind of assay: Primary qHTS Assay for Inhibitors of Recombinant Selenoprotein Glutathione Peroxidase 4 (GPX4) (AID 1845192). Also: nearly all actives have a fitted effect of over 65% in size. The conditions noted are these: outcome: dose series up to 50 µM unless noted. The procedure, abridged:
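GR-coupled readout: 100 nM GR, 1 mM GSH, 0.5 mM NADPH; NADPH fluorescence (ex 340/em 450 nm) read at t=0 and after 15 min RT. GPX4 200 nM, preincubated 30 min with compound; substrate 0.5 mM CHP.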

The mark [7] stands for this setting: measured here: PEO1 parental Z-AUC.

Phospholipid hydroperoxide glutathione peroxidase GPX4 (Homo sapiens), sequence (P36969 whole entry, looked up): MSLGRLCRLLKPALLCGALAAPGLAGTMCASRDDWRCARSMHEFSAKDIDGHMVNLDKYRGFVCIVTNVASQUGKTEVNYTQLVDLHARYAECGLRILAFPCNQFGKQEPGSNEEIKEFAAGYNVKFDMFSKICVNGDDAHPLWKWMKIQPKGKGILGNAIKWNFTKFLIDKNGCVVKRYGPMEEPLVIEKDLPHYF
Glutathione peroxidase 1 (Homo sapiens), sequence (P07203 whole entry, looked up): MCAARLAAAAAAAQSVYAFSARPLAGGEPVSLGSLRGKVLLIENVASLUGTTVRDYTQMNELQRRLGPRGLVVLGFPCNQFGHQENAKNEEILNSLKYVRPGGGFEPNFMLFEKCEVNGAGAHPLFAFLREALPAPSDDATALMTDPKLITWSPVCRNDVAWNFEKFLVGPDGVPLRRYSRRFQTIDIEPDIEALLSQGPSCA

On to `COc1ccc(CNC(=O)c2cc(-c3cncc(Cl)c3)cnc2-c2ccccn2)nc1OC`, for which the Potency entry in assay [1], in assay [2], in assay [3] and in assay [4] was “inactive” each time. The Z-AUC in assay [5] is 0.765 (inactive); in assay [5] (setting [7]) it was 0.872; in assay [5] (measured here: PEO4 Z-AUC), 1.32.
With `C[C@H](NC(=O)[C@H]1NCC[C@@H]1O)c1ccc(-c2noc(CCC3CCCC3)n2)cc1`, the Potency entry in assay [1], in assay [2], in assay [3] and in assay [6] was “inactive” throughout. The figures for the Z-AUC in assay [5], in assay [5] (setting [7]) and in assay [5] (measured here: PEO4 Z-AUC) were 0.833 (inactive), 0.65 and 0.666, respectively.
With `C[C@@H]1CC(=O)Nc2cccc(-c3ccc4c(c3)c(-c3cnn(C)c3)nn4C)c2N1`, the Potency result in assay [1] and in assay [4] was “inactive” throughout. In addition, the Potency in assay [2] is 742 nM (active); in assay [3], 662 nM (active). Moreover, the results for the Z-AUC in assay [5], in assay [5] (setting [7]) and in assay [5] (measured here: PEO4 Z-AUC) were 1.34 (inactive), 1.02 and 1.12, respectively.
`CO[C@H]1/C=C/O[C@@]2(C)Oc3c(C)c(O)c4c(O)c(c5c(nc6cc(C)ccn65)c4c3C2=O)NC(=O)/C(C)=C\C=C\[C@H](C)[C@H](O)[C@@H](C)[C@@H](O)[C@@H](C)[C@H](OC(C)=O)[C@@H]1C`: the Potency entry in assay [1] and in assay [4] was “inactive” in each case. For the same molecule, the Potency in assay [2] is 20900 nM (active); in assay [3], 23500 nM (active). Also, the Z-AUC in assay [5] was -0.712 (inactive); in assay [5] (setting [7]) it was -1.19; in assay [5] (measured here: PEO4 Z-AUC), -1.09.
Consider `CC(=O)O/N=C1\C(=O)N(Cc2cc(Cl)ccc2Cl)c2ccc(Cl)cc21`, for which the results for the Potency in assay [1], in assay [2] and in assay [3] were 14700 nM (active), 5900 nM (active) and 4170 nM (active), respectively. For the same molecule, the Potency result in assay [4] was “inactive”. Further, the results for the Z-AUC in assay [5], in assay [5] (setting [7]) and in assay [5] (measured here: PEO4 Z-AUC) were 1.65 (inactive), 1.54 and 1.73, respectively.
For `CC(C)Oc1ccc(-c2nc(-c3cccc4c3CC[C@@H]4NCCO)no2)cc1C#N`, the Potency result in assay [1] and in assay [4] was “inactive” in each case. In addition, the values for the Potency in assay [2] and in assay [3] were 14800 nM (active) and 18600 nM (active), respectively. Moreover, the figures for the Z-AUC in assay [5], in assay [5] (setting [7]) and in assay [5] (measured here: PEO4 Z-AUC) were -0.0463 (inactive), 0.729 and 1.1, respectively.
Take `O=c1oc2c(C3OCCCO3)c(O)ccc2c2c1CNCC2`: the Potency entry in assay [1], in assay [2], in assay [3] and in assay [4] was “inactive” each time. Moreover, the Z-AUC in assay [5] is 0.112 (inactive); in assay [5] (setting [7]) it was -0.774; in assay [5] (measured here: PEO4 Z-AUC), -0.202.
As to `Cc1c(-c2c(-c3ccc(F)o3)sc3ncnc(O[C@@H](Cc4ccccc4OCc4ccnn4CC(F)(F)F)C(=O)O)c23)ccc(OCCN2CCN(C)CC2)c1Cl`, the Potency entry in assay [1] and in assay [4] was “inactive” in each case. For the same molecule, the values for the Potency in assay [2] and in assay [3] were 662 nM (active) and 166 nM (active), respectively. Moreover, the Z-AUC in assay [5] was 0.0867 (inactive); in assay [5] (setting [7]), 0.964; in assay [5] (measured here: PEO4 Z-AUC), 1.
As to `O=C(O)C[C@H]1CCc2c1[nH]c1ccc(OCc3ccc(C4CCCC4)c(C(F)(F)F)c3)cc21`, the Potency result in assay [1], in assay [2], in assay [3] and in assay [4] was “inactive” each time. Also, the values for the Z-AUC in assay [5], in assay [5] (setting [7]) and in assay [5] (measured here: PEO4 Z-AUC) were 1.56 (inactive), 0.981 and 0.948, respectively.
Regarding `COc1ccc2[nH]c(C(=O)N3CCC(CC(C)(C)O)CC3)cc2c1`, the Potency result in assay [1], in assay [2], in assay [3] and in assay [4] was “inactive” throughout. Also, the Z-AUC in assay [5] was 0.0283 (inactive); in assay [5] (setting [7]), 0.0965; in assay [5] (measured here: PEO4 Z-AUC), 0.395.
`COC(=O)/C=C/C(=O)OC`: the Potency entry in assay [1], in assay [2], in assay [3] and in assay [6] was “inactive” in each case. The Z-AUC is -0.0504 (inactive) in assay [5], 0.852 in assay [5] (setting [7]) and 0.675 in assay [5] (measured here: PEO4 Z-AUC).
Regarding `CONC(=O)Nc1ccc(-c2sc3c(c2CN(C)Cc2ccccc2)c(=O)n(-c2ccccc2)c(=O)n3Cc2c(F)cccc2F)cc1`, the Potency entry in assay [1], in assay [2], in assay [3] and in assay [6] was “inactive” each time. Moreover, the Z-AUC in assay [5] was -0.608 (inactive); in assay [5] (setting [7]), -0.886; in assay [5] (measured here: PEO4 Z-AUC), -0.917.
On to `O=C1NC(=O)/C(=C\c2ccc(-c3ccc(F)cc3)o2)S1`, for which the Potency entry in assay [1], in assay [2], in assay [3] and in assay [4] was “inactive” each time. The Z-AUC was 0.0775 (inactive) in assay [5], 0.696 in assay [5] (setting [7]) and 0.899 in assay [5] (measured here: PEO4 Z-AUC).
On to `CC(C)(O)c1coc(S(=O)(=O)NC(=O)Nc2c3c(cc4c2CCC4)CCC3)c1`, for which the Potency entry in assay [1], in assay [2], in assay [3] and in assay [4] was “inactive” each time. The Z-AUC was -0.755 (inactive) in assay [5], -0.798 in assay [5] (setting [7]) and -1 in assay [5] (measured here: PEO4 Z-AUC).
With `C/C(=N\NC(=S)N1CCC1)c1ccccn1`, the Potency entry in assay [1] and in assay [4] was “inactive” each time. Besides, the Potency in assay [2] is 10.5 nM (active); in assay [3] it was 9.3 nM (active). Besides, the Z-AUC in assay [5] is -0.969 (inactive); in assay [5] (setting [7]) it was -1.12; in assay [5] (measured here: PEO4 Z-AUC), -1.07.
Turning to `CC(C)n1c(=O)cc(N[C@@H](C)c2ccccc2)[nH]c1=O`, the Potency result in assay [1], in assay [2], in assay [3] and in assay [4] was “inactive” in each case. In addition, the Z-AUC in assay [5] was -0.0266 (inactive); in assay [5] (setting [7]), 0.859; in assay [5] (measured here: PEO4 Z-AUC), 1.05.
Take `CC1(N)CCN(c2cnc(-c3cccc(Cl)c3Cl)c(N)n2)CC1`: the Potency entry in assay [1], in assay [2], in assay [3] and in assay [6] was “inactive” in each case. The values for the Z-AUC in assay [5], in assay [5] (setting [7]) and in assay [5] (measured here: PEO4 Z-AUC) were -0.468 (inactive), -0.626 and -0.55, respectively.
For the molecule `Cc1cnc(NC(=O)c2cc(Oc3cnc(C(=O)N(C)C)nc3)c3cc(C)oc3c2)cn1`, the Potency entry in assay [1], in assay [2], in assay [3] and in assay [4] was “inactive” in each case. Moreover, the Z-AUC in assay [5] was -1.14 (inactive); in assay [5] (setting [7]) it was -0.452; in assay [5] (measured here: PEO4 Z-AUC), 0.0814.
As to `C/C=C1\NC(=O)[C@H]2CSSCC/C=C\[C@H](CC(=O)N[C@H](C(C)C)C(=O)N2)OC(=O)[C@H](C(C)C)NC1=O`, the Potency in assay [1] is 10.4 nM (active); in assay [2], 7.4 nM (active); in assay [3], 6.6 nM (active); in assay [5], 4.9 nM (active). In addition, the Potency result in assay [4] is “inactive”. Moreover, the Z-AUC was -3.43 in assay [5] (setting [7]) and -3.56 in assay [5] (measured here: PEO4 Z-AUC).
Regarding `O=C(O)CNC(=O)c1nc(Cl)c2ccccc2c1O`, the Potency result in assay [1], in assay [2], in assay [3] and in assay [4] was “inactive” in each case. Also, the Z-AUC was -0.321 (inactive) in assay [5], -0.207 in assay [5] (setting [7]) and -0.202 in assay [5] (measured here: PEO4 Z-AUC).
As for `CC(C)(C)C(=O)N1N=CC[C@H]1c1ccccc1`, the Potency result in assay [1], in assay [2], in assay [3] and in assay [4] was “inactive” in each case. For the same molecule, the Z-AUC in assay [5] was -0.69 (inactive); in assay [5] (setting [7]) it was -0.909; in assay [5] (measured here: PEO4 Z-AUC) it was -0.663.
